Whole data set: some 25,000 sequences, median “ln(normalized median fluorescence intensity)” near 9.7, cut for the highest 2% near 11. This excerpt belongs to a sample that is enriched for the highest values.
Each sequence was assayed on PfAP2-HC AP2 domain (GST-tagged) (assay: gcPBM binding intensity (ln(normalized median fluorescence intensity)); higher = stronger DNA binding).
Summary of the method: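 The binding buffer was 1× PBS containing 1% milk, 0.2 mg/ml BSA, 0.5% salmon testes DNA and 0.03% Triton X-100. In it, GST-tagged P. falciparum DNA-binding domains expressed in E. coli were applied for 1 h to an Agilent 4 × 180k array of primer-extended double-stranded 36-bp intergenic genomic probes plus negative controls. Binding intensity, read with Alexa488 anti-GST antibody and a 488 nm scan, is the highest Masliner-normalised natural-log median intensity across replicate spots of either probe orientation.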

Sequence | gcPBM binding intensity (ln)
AAAAAATACAAACACACACACACACCCATATATATA [CACACA_site3560] | 11
AAAAAAAAAAAAAAGACACACATATATATATATATA [CACACA_site633] | 9.63
ACCATATAAATAAACACACACACACCGATATATATA [CACACA_site5310] | 10.6
ATTGCATTTGTAGATAATACAATATGGATTGTTATA [CACACA_negctrl_site1749] | 9.44
AAATTCCACCAACACACACACATATAAATAAATAAA [CACACA_site1233] | 11
CAAGCACACGGACACACACACACACGCGCACGCACA [CACACA_site6307] | 11.3
TATTGTAAGAAAGGCACACAGATAAAATTATTATAT [CACACA_site2921] | 9.87
AAAAATATAAATGACACACACTTAAAAACAAAGAAA [CACACA_site4540] | 10.2
ATAATCCACAAGCACACACACACACCCATATATATA [CACACA_site1268] | 10.6
AAAAAAAATAGACACACACACATACACATAAATATA [CACACA_site7742] | 10.5
GTTTCAAAATTAAACACACACAAAAAAAAAAAAAAA [CACACA_site2680] | 9.72
AATATTCATATGCAGGTGCATTAATTTTTATTAATT | 9.65
ACAATATGTATATATATATATATGCAAATGTATAAA [CACACA_negctrl_site53] | 9.78
TATAAATAAAGACACACACACATATAAATAAATATA [CACACA_site7155] | 10.5
AAAAAAAACAGACACATACACACAAAAATGTTATAA [CACACA_site82] | 10.9
AAAAAAAAAGATCACACACACATAAATATAAACAAA [CACACA_site5285] | 10.9
GGTTCATAATATGGTTGTACATAAATATATATATAT [XGTACX_site7583] | 9.86
TTAATACCCGGACACACACACACAAAATAAAATACA [CACACA_site4296] | 10.6
ATTAATAAATAAATGACACACACACCCACAAAAAAA [CACACA_site8839] | 11.3
CACACCCACCAACACACACACACACCCACCCATATA [CACACA_site366] | 11
AAAAAAAAAAAAAACACACACATACACCCAAAAATG [CACACA_site4223] | 10.3
TCAAGTTTATATTAACTATTTATGAAAAAAAAAAGA [CACACA_negctrl_site902] | 9.38
AAAAAAAAAAAAAACACACACACACCCATACAAAAT [CACACA_site1446] | 11.6
AAGAATACACCACGCACACACACTTGAGAAAAAATA [CACACA_site3828] | 11.2

Sequence | gcPBM binding intensity (ln)
TAATTTTTTTTAAACACACACATTACATTCAAAAAT [CACACA_site127] | 10.1
ATAGTATAACAGCAATGTACACATATTTGTGTATAT [XGTACX_site7899] | 10
AACACAGATAAATTAACACACACACCCATATATATA [CACACA_site9310] | 11.2
AAAAAAAAAAAAAACATACACACAAATATATACATA [CACACA_site4010] | 10
TAATAAACTTAAAAATGTACATATATTTATTATTAC [XGTACX_site4321] | 9.61
TATACAAGTATATAGGTGCATATATAAGTATATATT [GTGCAC_site9994] | 9.69
AATATTTTTTTATAAACACACATATATATAAATATA [CACACA_site3524] | 9.53
AAAAGGAACAGACACACACACATATATAAATATGTA [CACACA_site7656] | 10.5
AACATATACACGAACACACACACATATATATATATA [CACACA_site502] | 11.6
AAATTCCACGAACACACACACATATAAATAAATAAA [CACACA_site6697] | 10.6
TTTCTAATTATTTCCCTTCAAATATATTAATATCGT [CACACA_negctrl_site429] | 9.55
GAATATGTTAACATTTGTACATAAAATTTTTTACAA [XGTACX_site2444] | 9.49
TCATATATTCAAAAATTTAAAGTTAATAAAACTTGA [CACACA_negctrl_site1546] | 9.06
AACAATCAAATAGACACACACACACCCAAACATAAA [CACACA_site2757] | 10.6
ACATTCTATACATACACACCCACACCCAAAAAAAAA [CACACA_site863] | 10
AAAAAATAGTGGTATGCATGTCCCTTGTATTTTCTT [TGCATGCA_site587] | 9.63
AAAAAAAAAAAAAAAAAAAAAAAAAAAATACGAAAG [GTGCAC_negctrl_site729] | 9.46
TTTATTAAACTTGACACACACACACCCACATATATA [CACACA_site760] | 10.2
TTGTAGGAATTTATTTTGACTGATAATTAATACGTT [GTGCAC_negctrl_site46] | 9.47
AGAGTATATAAAGTAACACACAATAAAATAAAATAA [CACACA_site2328] | 10.3
CAAGCACCCAGACACACACACACACCCACACCCACA [CACACA_site369] | 11.2
AGTATACTCGGACACACACACACATATATATATATA [CACACA_site5031] | 11.7
TGTACAAATATGTACACACACACATATTTATTTATA [CACACA_site6419] | 10.2
CGCACACGCAGACACACACACACATATAAATAAATA [CACACA_site7101] | 10.8

Sequence | gcPBM binding intensity (ln)
ATATTGTAAGTAAAATGTAATAAATATAATAAAATA [CACACA_negctrl_site697] | 9.76
TACACGTTCTACATTTGTACTTAATTTATACATAAG [XGTACX_site1579] | 9.79
TTTATTTATTAATACACACACACACGCCCACAAAAT [CACACA_site6253] | 10.5
TAAAAAATATAAACTGCACACACACTAATAAAGAAA [CACACA_site8119] | 11.1
TTAAAGCACCCATGCACACACACAAAGGAAAAGAAA [CACACA_site233] | 10.2
TCATTTTATTTTTTCACACACACATCTATATTTATA [CACACA_site7547] | 10.2
CATATAAAAAGACACACACACACATATATATATATA [CACACA_site940] | 10.8
CGAAGGTTTGGCCATGCATGTTATAAGAATATATGT [TGCATGCA_site441] | 9.51
AATATATGTATATCCACACACATATATATATATATA [CACACA_site1633] | 9.96
AAAAAATCACGACACACACACACACTAAAAAAAAAA [CACACA_site6792] | 11.3
ACAGTATATTAAAAAATACACACGTATTATATCTAC [CACACA_site2640] | 9.83
TAAAGTATTACAACCACACACACACCGATATATTAT [CACACA_site9382] | 10.8
ATATTGACAGGAAAAATTTTCTTTGAATCTTTAAAA [CACACA_negctrl_site1191] | 9.29
TATAAAATACTGTATCGATGGGGGAGGGCGCAGGGG [TGCATGCA_negctrl_site250] | 10.9
TACACAAAAATAAACACACACACATATATATATATA [CACACA_site1000] | 10.2
TACACAAGCAGACACACACACATATATATATATATA [CACACA_site1270] | 10.2
AGAAAGAAAGAATACACACACACATATATATATATC [CACACA_site3744] | 11.5
TCATTTCACAAACACACACACACAATATATTTCCTT [CACACA_site3905] | 10.3
TAATAAATCAAATGCACACACACAAAAAAAAAAAAA [CACACA_site161] | 10.3
AATACATACAGACACACACACACATATATATATATA [CACACA_site3558] | 11.5
AATTAAACTCACACCACACACAAAAAAAAAAAAAAA [CACACA_site693] | 10.3
AATATGTGAATATAATCACACACAATACGGAAACAC [CACACA_site8875] | 10.7
TTTTTTTAAAGAATTATCATAAAATGATTGCATCAT [XGTACX_negctrl_site141] | 9.34
TATTAATACAGACACACACACACACCCAATAAAATA [CACACA_site243] | 10.8

Sequence | gcPBM binding intensity (ln)
TTTAATCAAATTAAAAGTACAGAATTGTTCATGTAG [XGTACX_site1229] | 9.53
ATACATTTTTGTAAAAGTACATATACATGCCCCCTT [XGTACX_site1367] | 9.72
TATTCCCCCCAACACACACACACACCGACATACCAC [CACACA_site8723] | 11.5
TAAAGAGTCATGTGGTGTACCTGCTTCACCACATAT [XGTACX_site1288] | 9.4
AAAAATAAAATATATACATGCATATACATATTATAT [TGCATGCA_site668] | 9.65
ACACATAAATGTATATATATATAAATATATGTATGT [CACACA_negctrl_site1532] | 9.82
TTTTTCATAAATATATGTACATATATTTTATATAAC [XGTACX_site3402] | 9.66
ACGTTAAAAACAAGTTGTACACAATAAATTATTCTT [XGTACX_site6321] | 9.75
ATATACAAAGGATTAACACACATATTATTATAGATA [CACACA_site6966] | 9.87
ATATTAAAAAAATATAAACACACAAAAAAAAAATAT [CACACA_site8283] | 9.91
AAGTAAAATAAGTATACACACATAAATATATATATA [CACACA_site685] | 10.1
ACGATGAATATGTAAAGTACGCAAATGTAACAATAT [XGTACX_site728] | 9.91
CGCACCCACAGACACACACACACATATATATATATA [CACACA_site2202] | 11.4
AACATAATTAAAAATTGTACAGAATTTCAATCGAAA [XGTACX_site7542] | 9.62
AACAATGTTGTACATACACACACACTAATAAAAAAT [CACACA_site8758] | 10.3
CATACACGCGGACACACACACACACGCATATATAAC [CACACA_site6427] | 11.2
CTTATATTAAGTATTACACACATATATATAAATGCA [CACACA_site4581] | 9.65
GTATCAAAAGAATACACACACACATACATATATATA [CACACA_site3796] | 11.3
TATTTCGTAATTTAATAATATACAAGAAATATATAT [XGTACX_negctrl_site143] | 9.4
TATACACATATATAAACACACAAAAAAAAAAAAAAA [CACACA_site7041] | 9.57
AAAAAAAAAAGACACACACACACACGCATATACATA [CACACA_site7289] | 10.7
CATACATACAGACACACACACATATTTATATTTATA [CACACA_site6172] | 11.3
ATACATATTCTTATTTGTACTTATTATAAAATGGTC [XGTACX_site6584] | 9.56
TATATATATATATATACACACACACCCACCAAAGCG [CACACA_site7904] | 10.1

— the supplement of paper PMC11417369
